Vaccinia Venus: vaccinia inhibition (Venus reporter) | 330,000 compounds, 0.46% hits | Potency, µM (doses to about 36.5 µM), for the others: at the highest dose activity change, negative = inhibition, hits mostly inhibitors | Vaccinia virus Venus reporter expression, fluorescence | AID 720580; calls by dose curve; tested in A549 cells; further: potency means the concentration at half of the fitted maximal effect; nearly all actives have a fitted effect of over 30% in size
MARV entry inh: blocks Marburg virus binding to or entry into cells; Marburg virus pseudotyped entry inhibition, cell reporter; Potency, µM (titrated, usually from 37.8 µM), without a hit: top-dose activity change, negative = inhibition, hits mostly inhibitors; 300,000 compounds, 1.8% hits; calls by dose curve; tested in HEK293 cells; further: potency means the concentration at half of the fitted maximal effect
Lassa entry inh: blocks Lassa virus binding to or entry into cells. Lassa virus pseudotype entry inhibition, cell reporter. Potency, µM (top dose mostly 37.9 µM), for inactives: top-dose activity change, negative = inhibition, most hits filed as inhibitors. 300,000 compounds, 1.2% hits. AID 540256; calls by dose curve; tested in HEK293 cells; further: potency means the concentration at half of the fitted maximal effect; nearly all actives have a fitted effect of over 50% in size
VACV mCherry inh: vaccinia inhibition (mCherry reporter). 310,000 compounds, 0.63% hits. Potency, µM (top dose mostly 36.5 µM), without a hit: at the top dose activity change, negative = inhibition, usual class: inhibitors. Vaccinia virus mCherry reporter infection, fluorescence; calls by dose curve; tested in A549 cells; further: potency means the concentration at half of the fitted maximal effect; nearly all actives have a fitted effect of over 35% in size
HCMV antiviral: inhibitors of human cytomegalovirus; HFF cells, HCMV-luciferase reporter, 72 h; stronger effect = lower value; activity change, negative = inhibition, % at 57.5 µM; 410,000 compounds, 4.5% hits; AID 1259415; in the data active means activity change below about -60%; inconclusive means no clear call, values can overlap the other calls; inactive means above about -39%
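After 16 h attachment at 37C, HFF cells received test compound and HCMV-luciferase (1 PFU/cell); reporter luminescence read 72 h later, data normalized against buffer-only and known inhibitor Salinomycin.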
HCV inhibitor: inhibitors of hepatitis C virus infection; AID 651820; Potency, µM (titrated, usually from 41.8 µM), for inactives: at the top dose activity change, negative = inhibition, most hits filed as inhibitors; Huh7.5.1 HCVcc-Cre infection, luciferase reporter, 44 h; 340,000 compounds, 3.4% hits; active means well fitted inhibition curve with a large enough effect; inconclusive means small, poorly fitted or top-dose-only effect, or another doubt; inactive means no such curve, though single readings can be large or run the other way; further: potency means the concentration at half of the fitted maximal effect
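After 44 h co-culture of compound, cells and HCVcc-Cre (~0.5 moi), substrate is added for 15 min at room temperature and luciferase measured over 15 sec. Cells were seeded at 1,000/well and pre-cultured 4 h.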
Numbers without * were called inactive; ! = a repeat was not active; [ ] = remark or other dose. The list is not random: actives were taken first. Their share in the collection is about 7.8%. On the % scale 0 is the no-effect control and ±100 the full control effect.

`Nc1ccc(C#Cc2c(-c3ccsc3)oc3ccc(N4CCOCC4)cc23)cc1` gave Vaccinia Venus -29%, VACV mCherry inh -28%, HCMV antiviral 31 and HCV inhibitor -23%[8.37 µM].
For COc1cc(NC(=O)Cn2cnc3sc(C)c(S(=O)(=O)N4CCC(C)CC4)c3c2=O)cc(OC)c1OC the results were Vaccinia Venus -11%, MARV entry inh 0%[46.1 µM], Lassa entry inh 13%[46.1 µM], VACV mCherry inh 1% and HCMV antiviral 2.
For Cc1nnc2n1N=CC=C(c1ccccc1)S2 the results were MARV entry inh inconclusive, Lassa entry inh inconclusive, HCMV antiviral -99* and HCV inhibitor inconclusive.
Cc1cc(C)cc(-n2ncc3c2CCCC3NC(=O)c2cc(C)[nH]n2)c1 (stereo not drawn) was read as Vaccinia Venus 5%, MARV entry inh 3.5µM*, Lassa entry inh inconclusive, VACV mCherry inh -17%, HCMV antiviral -35 and HCV inhibitor inconclusive.
Screening N#CCCn1cc(CNCc2cccnc2)c(-c2ccccc2)n1 returned Vaccinia Venus -7% and VACV mCherry inh -8%.
`Cc1ccc(S(=O)(=O)N2CCc3cc(C(=O)N(C)Cc4ccccc4)ccc32)cc1` gave Vaccinia Venus -27%, MARV entry inh 2%[46.1 µM], Lassa entry inh -21%[46.1 µM], VACV mCherry inh -22% and HCMV antiviral inconclusive.
O=C(c1ccc2nc[nH]c2c1)N1CCN(c2ncc(C(F)(F)F)cc2Cl)CC1 was read as Vaccinia Venus inconclusive, MARV entry inh -29%, Lassa entry inh -24%, VACV mCherry inh inconclusive, HCMV antiviral -70* and HCV inhibitor inconclusive.
For COCc1[nH]nc2c1[C@@H](c1ccc(OC)cc1)C(C#N)=C(N)O2 the results were MARV entry inh 5%.
`COC(=O)C1=C(C)N(Cc2ccc(C(F)(F)F)cc2)C(=NCc2ccccc2)NC1c1cccc(F)c1` (stereo not drawn) gave HCMV antiviral -99*.
`Cc1cccc(OCc2nnc(SCC(=O)Nc3ccc(C)cc3C)o2)c1` gave Vaccinia Venus 1%, MARV entry inh -4%[46.1 µM], Lassa entry inh -1%[46.1 µM], VACV mCherry inh -11% and HCMV antiviral 2.
Screening CCOC(=O)c1c(NC(=O)C(Sc2ccccc2)c2ccccc2)sc(C(=O)N(C)C)c1C (stereo not drawn) returned Vaccinia Venus inconclusive, MARV entry inh inconclusive, Lassa entry inh 16µM*, VACV mCherry inh inconclusive, HCMV antiviral -8 and HCV inhibitor inconclusive.
Screening CC1=NOC(=O)/C1=C\c1ccc(-c2cc(Cl)ccc2Cl)o1 returned Vaccinia Venus 0%, MARV entry inh 9%, Lassa entry inh 22%, VACV mCherry inh inactive, HCMV antiviral -104* and HCV inhibitor inconclusive.
CCC(=O)N(CCC(c1ccc(C)cc1)c1ccco1)Cc1ccco1 (stereo not drawn) was read as Vaccinia Venus -3%, MARV entry inh inconclusive, Lassa entry inh inconclusive, VACV mCherry inh 11%, HCMV antiviral -33 and HCV inhibitor 11µM*.
For CCC(=O)Oc1ccc(C(=O)Nc2ccc3c(c2)OCO3)cc1 the results were Vaccinia Venus 4%, MARV entry inh inconclusive, Lassa entry inh inconclusive, VACV mCherry inh -3%, HCMV antiviral -103* and HCV inhibitor 14%.
Screening CCCN(CCC)CCc1ccc(O)c(O)c1 returned Vaccinia Venus -4%, MARV entry inh 1µM*!, Lassa entry inh 24% and VACV mCherry inh -15%.
Screening Cc1ccc(C(=O)NN2C(=O)/C(=C/c3cn(C)c4ccccc34)SC2=S)cc1 returned Vaccinia Venus 1%, MARV entry inh 3%, Lassa entry inh inconclusive, VACV mCherry inh -13%, HCMV antiviral -69* and HCV inhibitor 4%.
For O=C(CSc1nnc(SCc2ccc(Cl)cc2)s1)N/N=C/c1c[nH]c2ccccc12 the results were Vaccinia Venus 11µM*, MARV entry inh inconclusive, Lassa entry inh inconclusive, VACV mCherry inh inconclusive, HCMV antiviral -7 and HCV inhibitor inconclusive.
Screening O=C(NC1CCCN(Cc2ccc(Cl)cc2)C1)c1cnc2ccccn2c1=O (stereo not drawn) returned Vaccinia Venus -23%, MARV entry inh inconclusive, Lassa entry inh inconclusive, VACV mCherry inh -17%, HCMV antiviral -65* and HCV inhibitor inconclusive.
`O=C1OCC2=C1C(c1ccc3c(c1)OCO3)c1cc3c(cc1O2)OCO3` (stereo not drawn) gave Vaccinia Venus -27%, MARV entry inh -22%, Lassa entry inh inconclusive, VACV mCherry inh -4%, HCMV antiviral -23 and HCV inhibitor inconclusive.
O=C(Cc1ccccc1)N/N=C/c1cc(Br)cc(Cl)c1O was read as Vaccinia Venus inconclusive, MARV entry inh inconclusive, Lassa entry inh inconclusive, VACV mCherry inh 13µM*, HCMV antiviral -18 and HCV inhibitor inconclusive.
`Cc1csc(NC(=O)c2ccc(N3CCCC3=O)cc2)n1` gave MARV entry inh 1.6µM*, Lassa entry inh inconclusive, HCMV antiviral -40 and HCV inhibitor -19%.
For CCCN(CCC)C(=O)c1cc2c(=O)[nH]c3ccc(C)cc3c2s1 the results were MARV entry inh -29%, Lassa entry inh inconclusive, HCMV antiviral 2 and HCV inhibitor 11µM*.
COC(=O)/C=C/C(=O)Nc1cccc(C(F)(F)F)c1 was read as Vaccinia Venus inconclusive, MARV entry inh inconclusive, Lassa entry inh -10%, VACV mCherry inh inconclusive, HCMV antiviral -74* and HCV inhibitor 8%.
Screening Cn1c(-c2ccncc2)nc2ccccc21 returned HCMV antiviral 7 and HCV inhibitor 6%.
Screening COc1cc(OC)cc(C(=O)NNC(=O)CCNS(=O)(=O)c2ccc(C)c(C)c2)c1 returned Vaccinia Venus -19%, MARV entry inh -9%, Lassa entry inh 1%, VACV mCherry inh -5%, HCMV antiviral -4 and HCV inhibitor -2%.
CCN1CCCC1CNCc1cc2ccc(SC)cc2nc1-c1cc(OC)ccc1OC (stereo not drawn) was read as Vaccinia Venus 27% and VACV mCherry inh 9%.
CCOC(=O)c1c2n(c3c(NCc4ccccc4)ncnc13)CCCC2 was read as Vaccinia Venus -9%, MARV entry inh inconclusive, Lassa entry inh -28%, HCMV antiviral 4 and HCV inhibitor 5µM*.
Screening COC(=O)C1=C(C)N(Cc2ccccc2)C(=NCCc2cccnc2)NC1c1ccc(Br)cc1 (stereo not drawn) returned MARV entry inh 4%[14.2 µM] and Lassa entry inh inconclusive.
Screening COc1ccccc1CNC(=O)CCc1c(C)c2cc3c(C)c(C)oc3cc2oc1=O returned Vaccinia Venus -23%, MARV entry inh inconclusive, Lassa entry inh 6%[46.1 µM], VACV mCherry inh inactive and HCMV antiviral inconclusive.

Bioassay records: PubChem, National Center for Advancing Translational Sciences (NCATS)
